Experimental data: PubChem BioAssay

Experiments:
[1] = test system: Human papillomavirus type 1a protein E7 (residues 44-93); test: small molecules binding HPV E7 44-93 – biochemical, small-molecule microarray, residues 44-93, 635 nm fluorescence, primary screen (AID 1108); conditions: fluorescence 635 nm, higher = more signal;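 note: E7 fragment applied at 1 µg/mL in TBST for 1 h at 4 C; score combines spot fluorescence with its signal to noise ratio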
[2] = hepatitis C replication reporter changes, two-sided – Huh7 cells, luciferase reporter, HCV replication inhibitor project, primary screen (AID 1109); conditions: Huh7 HCV replicon luciferase reporter, 48 h; higher = more signal;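 note: huh7 hepatoma cells harbouring a luciferase neomycin HCV replicon reporter; luciferase luminescence as measure of HCV replicon replication; test concentration not given here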
[3] = molecular target: Left-right determination factor 2 (Homo sapiens) (UniProt O00292); test: small molecules binding LEFTY2 protein – biochemical, small-molecule microarray, 635 nm fluorescence scan, primary screen (AID 1110); conditions: higher = more signal
Left-right determination factor 2 (Homo sapiens), sequence (O00292 whole entry, looked up): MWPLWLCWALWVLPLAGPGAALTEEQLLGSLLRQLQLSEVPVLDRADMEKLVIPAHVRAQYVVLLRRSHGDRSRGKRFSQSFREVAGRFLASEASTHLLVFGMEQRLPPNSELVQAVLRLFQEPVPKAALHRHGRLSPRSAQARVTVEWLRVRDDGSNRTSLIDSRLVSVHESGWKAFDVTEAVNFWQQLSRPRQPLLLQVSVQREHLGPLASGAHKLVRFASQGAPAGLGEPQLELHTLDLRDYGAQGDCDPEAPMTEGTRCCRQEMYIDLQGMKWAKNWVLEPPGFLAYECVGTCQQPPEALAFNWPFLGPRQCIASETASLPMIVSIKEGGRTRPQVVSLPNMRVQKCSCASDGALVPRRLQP

[4] = molecular target: Calmodulin-1 (Homo sapiens) (UniProt P0DP23); test: small molecules binding calmodulin-1 with EGTA – biochemical, small-molecule microarray, Cy5-labelled CALM1, profiling panel (AID 1111); conditions: Cy5-CALM1 binding fluorescence, higher = more signal;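 note: labelled calmodulin applied in Tris saline Tween buffer holding calcium plus EGTA and DTT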
[5] = molecular target: Calmodulin-1 (Homo sapiens) (UniProt P0DP23); test: small molecules binding Ca-loaded calmodulin-1 – biochemical, small-molecule microarray, Cy5-labelled CALM1, plus calcium, artefact control for SMM control-protein annotation, profiling panel (AID 1112); conditions: Cy5-CALM1 binding fluorescence, higher = more signal;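 note: score merges spot fluorescence with signal to noise from triplicate slides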
[6] = probe aWnt5a binding to arrayed compounds – biochemical, biotinylated probe, 635/667 nm fluorescence, primary screen (AID 1113); conditions: small-molecule microarray, higher = more signal;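 note: score merges 667 nm fluorescence intensity with signal-to-noise per printed feature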
[7] = probe aShh binding to arrayed compounds – biochemical, biotinylated probe, 635/667 nm fluorescence, primary screen (AID 1114); conditions: small-molecule microarray, higher = more signal;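 note: probe is biotin-labelled aShh protein from a stem cell growth factor screen; measures binding of labelled protein to compounds printed on the slide; score merges feature fluorescence at 667 nm with signal-to-noise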
[8] = probe aNog binding to arrayed compounds – biochemical, biotinylated probe, 635/667 nm fluorescence, primary screen (AID 1115); conditions: small-molecule microarray, higher = more signal;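 note: probe is biotinylated aNog protein used at 0.15 µg/mL for 1 h at 4 C; z-score combines 667 nm fluorescence of each spot with its signal to noise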
[9] = molecular target: Torsin-1A-interacting protein 1 (Homo sapiens) (UniProt Q5JTV8); test: compound microarray binding of lysate hLAP1 – cell lysate, small-molecule microarray, COS7 lysate, 635/667 nm fluorescence, primary screen (AID 1116); conditions: 635 nm fluorescence, higher = more signal
Torsin-1A-interacting protein 1 (Homo sapiens), sequence (Q5JTV8 whole entry, looked up): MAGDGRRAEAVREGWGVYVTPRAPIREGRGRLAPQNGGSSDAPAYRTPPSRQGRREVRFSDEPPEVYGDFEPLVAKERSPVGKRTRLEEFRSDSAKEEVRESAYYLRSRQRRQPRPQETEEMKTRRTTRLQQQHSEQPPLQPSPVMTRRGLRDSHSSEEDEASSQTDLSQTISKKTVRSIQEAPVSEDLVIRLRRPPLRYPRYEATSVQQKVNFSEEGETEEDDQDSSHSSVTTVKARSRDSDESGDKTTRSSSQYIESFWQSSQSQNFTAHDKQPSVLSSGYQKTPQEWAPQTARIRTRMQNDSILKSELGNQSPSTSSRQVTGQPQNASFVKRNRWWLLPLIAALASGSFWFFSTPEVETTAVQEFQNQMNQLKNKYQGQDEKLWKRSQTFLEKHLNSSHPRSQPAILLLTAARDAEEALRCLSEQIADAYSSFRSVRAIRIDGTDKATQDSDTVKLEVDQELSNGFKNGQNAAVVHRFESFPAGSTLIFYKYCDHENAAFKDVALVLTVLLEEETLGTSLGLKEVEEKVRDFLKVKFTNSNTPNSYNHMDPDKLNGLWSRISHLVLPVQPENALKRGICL

[10] = molecular target: Alpha-bungarotoxin (Bungarus multicinctus) (UniProt P60615); test: compounds binding labelled alpha-BTX control protein – biochemical, small-molecule microarray, Alexa647 label, 635/667 nm fluorescence, artefact control for SMM control protein annotation, profiling panel (AID 1117); conditions: alpha-BTX-A647 binding fluorescence, higher = more signal
Alpha-bungarotoxin (Bungarus multicinctus), sequence (P60615 whole entry, looked up): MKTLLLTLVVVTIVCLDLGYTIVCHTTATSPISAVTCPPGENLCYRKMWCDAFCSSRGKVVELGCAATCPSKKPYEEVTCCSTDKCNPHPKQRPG

| Structure (SMILES) | composite z-score [1] | z-score [2] | composite z-score [3] | composite z-score [4] | composite z-score [5] | composite z-score [6] | composite z-score [7] | composite z-score [8] | composite z-score [9] | composite z-score [10] |
| --- | --- | --- | --- | --- | --- | --- | --- | --- | --- | --- |
| C#CCCCON=C1C[C@@H](O)[C@@H](O)[C@@H]2[C@@H]3C(=O)N(c4cccc(Oc5ccccc5)c4)C(=O)[C@@H]3CC[C@@H]12 | 1.3 | -0.497 | 0.159 | 0.298 | -0.285 | -0.0808 | -0.0709 | -0.183 | 0.0847 | 0.724 |
| COC(=O)[C@H](C)NC(=O)CCC1CC(OC(=O)NCc2ccc3c(c2)OCO3)CC2(CCCC(COC(=O)NCCOc3ccccc3)O2)O1 (stereo not given in full) | 0.966 | -0.424 | 0.581 | -0.0874 | -0.604 | -0.129 | -0.138 | -0.283 | 0.267 | 0.83 |
| Cn1c(=O)n2n(c1=O)[C@H]1[C@H](O)[C@@H]3O[C@@H]3C(=NOC[C@@H](O)COCc3ccco3)[C@H]1CC2 | 0.499 | 0.481 | 0.83 | 0.132 | -0.844 | -0.216 | -0.468 | 0.964 | 0.314 | 0.318 |
| CCN1C(=O)[C@H]2[C@H]3[C@H](O)C=CC(=O)[C@@H]3CC[C@H]2C1=O | 0.907 | 0.305 | 0.503 | 0.0903 | -0.528 | -0.126 | -0.13 | 0.0658 | 0.694 | 0.45 |
| CC[C@@H](c1ccccc1)n1c(=O)n2n(c1=O)[C@H]1[C@H](O)[C@@H]3O[C@@H]3C(=NOCC=C(C)CCC=C(C)C)[C@H]1CC2 | 1.21 | -3.62 | 0.827 | -0.0812 | -0.834 | -0.001 | -0.0866 | -0.136 | 0.215 | 0.0806 |
| COC(=O)C1(C)C=C2C(=C(c3ccccc3)C(=O)C2C)CN1 (stereo not given) | -1.06 | -0.546 | -1.3 | 0.29 | -0.0125 | -0.034 | -0.119 | 1.74 | 1.72 | -0.422 |
| CCOC(=O)CCN1C(=O)[C@H]2[C@H]3[C@H](O)[C@H](O)CC(=NOC[C@@H](O)COCc4ccco4)[C@H]3CC[C@H]2C1=O | 1.11 | -2.99 | 0.622 | -0.039 | -0.438 | -0.152 | -0.0769 | -0.0446 | 0.0386 | 0.351 |
| CCOC(=O)CCN1C(=O)[C@H]2[C@H]3[C@H](O)[C@H](O)CC(=NOCc4ccccc4)[C@@H]3CC[C@H]2C1=O | -0.482 | -1.08 | 0.591 | -0.138 | -0.848 | -0.0125 | -0.243 | 0.107 | -0.0594 | 0.419 |
| CCc1cc2c(nc1CC)CCN(CCC(C)=NOC[C@@H](O)[C@H]1O[C@@H]3OC(C)(C)O[C@@H]3[C@H]1O)C2 | 0.176 | -1.59 | 0.317 | 1.68 | 0.0363 | -0.0607 | -0.16 | -0.238 | 0.455 | 0.677 |
| CCOC(=O)[C@H](Cc1ccccc1)NC(=O)CCC1CC(OC(=O)NCc2ccc3c(c2)OCO3)CC2(CCCC(COC(=O)NCc3ccccc3)O2)O1 (stereo not given in full) | 1.33 | -1.08 | 0.619 | 0.351 | -0.298 | -0.128 | -0.0793 | 0.041 | 0.183 | 0.463 |
| COc1ccc([Si](C)(C)[C@@H]2[C@@H](CCO)O[C@]3(C(=O)N(Cc4ccc(NC(C)=O)cc4)c4ccccc43)[C@H]2C)cc1 | 1.43 | -5.21 | 0.621 | 1.07 | 0.521 | 0.0136 | 0.441 | 0.715 | 0.802 | 1.21 |
| CC(C)[Si]1(C(C)C)O[C@@H](c2ccccc2)c2cc(C3CC3)nc(-c3ccccc3)c21 | 0.503 | -0.587 | -0.953 | -0.0471 | -0.239 | -0.126 | -0.221 | -0.368 | -0.509 | 0.181 |
| CN1C(=O)C2C=CC(C(O)C(c3ccccc3)c3ccccc3)N(NC(=O)OC(C)(C)C)C2C1=O (stereo not given) | 1.32 | -0.527 | -0.0483 | 2.75 | 1.09 | 0.306 | 0.915 | 2.09 | 2.59 | 2.04 |
| C[C@@H]1C=CCC(=O)OC[C@H](C)C(=O)OC[C@H]2O[C@H]1C=C[C@H]2O | 0.0717 | -2.33 | 0.71 | -0.239 | -1.16 | -0.228 | -0.0793 | -0.278 | -0.0644 | -0.108 |
| CO[C@H]1COC(=O)[C@@H]2CCCN2C(=O)[C@@H](C)COC(=O)CC=C[C@@H]1C | -1.03 | -0.496 | 1.2 | 0.212 | -0.823 | -0.13 | -0.0793 | -0.0209 | 0.626 | -1.16 |
| CCN1C(=O)[C@H]2[C@H]3[C@H](O)[C@H](O)CC(=NO[C@@H]4O[C@H](CO)[C@@H](O)[C@H](O)[C@H]4O)[C@@H]3CC[C@H]2C1=O | -2.4 | 0.26 | -0.251 | -0.665 | -0.813 | -0.18 | -0.545 | -0.1 | -0.442 | -0.479 |
| COC(=O)[C@@H]1CC[C@H](C)[C@@H](c2ccc(C)cc2)N1C(=O)c1ccc(C=NOC[C@@H](O)COCc2ccco2)cc1 | -1.6 | -2.42 | 0.283 | -1.22 | -1.22 | -0.21 | -0.2 | -0.788 | -1.63 | -1.25 |
| CC=CC1=C(CO)[C@H](O)[C@H]2O[C@H]2[C@H]1O | 0.598 | -0.956 | 0.827 | -0.381 | -1.02 | -0.0758 | -0.304 | -0.309 | -0.134 | -0.0092 |
| Cc1cc(C)c(-c2cc([C@H](C)ON=C3[C@H]4CCn5c(=O)n(-c6ccccc6)c(=O)n5[C@H]4[C@H](O)[C@@H]4O[C@H]34)on2)c(C)c1 | 0.548 | -4.92 | 0.59 | 0.0681 | -0.386 | 0.0559 | 0.184 | -0.0554 | 0.441 | 0.322 |
| CN(C)c1ccc(C(O)C2C=CC3C(=O)N(c4ccccc4)C(=O)C3N2Nc2ccccc2F)cc1 (stereo not given) | 1.31 | -0.369 | -0.633 | 0.104 | -0.472 | -0.0685 | 0.275 | 0.471 | 0.838 | 0.738 |
| COc1ccc([Si](C)(C)[C@H]2[C@H](CC(=O)N3CCC[C@H]3CO)O[C@@]3(C(=O)N(Cc4cccc(N5C(=O)COc6ccccc65)c4)c4ccccc43)[C@@H]2C)cc1 | 1.08 | -2.51 | 0.805 | 1.36 | 0.487 | 0.0556 | -0.17 | 0.274 | 1.16 | -0.654 |
| CO[C@H]1COC(=O)[C@H](C)NC(=O)[C@@H](C)COC(=O)CC=C[C@@H]1C | -0.0574 | -0.504 | 0.348 | -0.239 | -0.514 | 0.0502 | 0.432 | 0.131 | 0.687 | 0.53 |
| O=C1C[C@@H](O)[C@@H](O)[C@@H]2[C@@H]3C(=O)N(c4ccc(F)cc4F)C(=O)[C@@H]3CC[C@@H]12 | 0.461 | 0.586 | 0.585 | -0.0799 | -0.389 | 0.441 | -0.221 | -0.22 | 0.408 | -0.157 |
